# Assay outcomes (PubChem)
# This is a sample that favours compounds with a hit; in the whole collection about 19% have one here.
# IL1B secr inh: blocks inflammasome-driven IL-1 beta release; THP-1 LPS/ATP IL-1B secretion, AlphaLISA, 16 h; hits give low values; activity change, % at 57.5 µM; 360,000 tested, 4.7% active; AID 743279; in the data active = activity change below about -50%; inconclusive = mostly about -30% to -49%
#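 Secreted IL-1B measured by AlphaLISA bead assay after 16 h compound exposure of THP-1 cells; compounds (final up to 57.5 uM) added 1 h before LPS (250 ng/mL) and ATP (1.25 mM) stimulation; lower signal means less secretion.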
# HT1080NT lethal: kills 2HG-producing HT-1080-NT fibrosarcoma cells. HT-1080-NT fibrosarcoma viability, CellTiter-Glo ATP luminescence, 48 h. Potency, µM (top dose mostly 46.1 µM), for the others: at the highest dose activity, negative = less viability, usual class: cytotoxic. 360,000 tested, 1.6% active. AID 686970;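 note: NT is the 2HG producing partner of a matched IDH1 knockdown line; potency is the fitted concentration of half-maximal effect; 0% = DMSO-treated cells and -100% = media-only wells without cells; nearly all actives have a fitted effect of over 55% in size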
#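 Viability of the 2HG-overproducing fibrosarcoma line after 48 hours of compound exposure at 37 degrees C was determined by luminescence with CellTiter-Glo, and concentration-effect curves were then fitted and categorized.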
# DT40 TDP1 no CPT: qHTS for Inhibitors of human tyrosyl-DNA phosphodiesterase 1 (TDP1): qHTS in cells in absence of CPT | DT40 Tdp1-/- hTDP1 cells, no CPT, ATP luminescence, 48 h | 420,000 tested, 15% active | Potency, µM (titrated, usually from 46.2 µM), for the others: at the highest dose activity change, negative = growth inhibition, usual class: inhibitors; note: potency is the fitted concentration of half-maximal effect; nearly all actives have a fitted effect of over 55% in size
#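 Stably hTDP1-transfected Tdp1-null chicken DT40 cells were treated with library compounds minus camptothecin and grown for at least 48 hr at 37 °C, after which cellular ATP was quantified by luminescence.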
# TDP1 cell CPT: growth inhibition of DT40 Tdp1-/-;hTDP1 cells with camptothecin (screen for TDP1 inhibitors) | Potency, µM (doses to about 46.2 µM), inactives show top-dose activity change, negative = growth inhibition, usual class: inhibitors | 420,000 tested, 12% active | chicken DT40 Tdp1-/-;hTDP1 cells + 20 nM CPT, ATP luminescence, 48 h; note: potency is the fitted concentration of half-maximal effect; nearly all actives have a fitted effect of over 55% in size
#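 Chicken DT40 Tdp1-/- cells complemented with human TDP1, 400 cells/well, exposed to compounds plus 20 nM camptothecin for at least 48 h at 37 C; viability read as ATP content by CellTiter-Glo luminescence.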
# HT1080 IDH1KD tx: HT-1080 IDH1 knockdown cell toxicity (counter line) | HT-1080 IDH1 knockdown viability, ATP luminescence, 48 h | Potency, µM (highest dose often 46.1 µM), for inactives: at the highest dose activity, negative = toxicity, most hits filed as cytotoxic | 360,000 tested, 2% active | AID 686971;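 note: potency is the fitted concentration of half-maximal effect; 0% = DMSO wells and -100% = cell-free medium wells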
#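 CellTiter-Glo luminescence after 48 h compound exposure at 37 degrees C of IDH1-knockdown HT-1080 cells in 5% FBS RPMI. %Activity scaled between DMSO wells and cell-free media wells, with curves fitted and assigned curve classes.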
# ELG1 repair inh: inhibitors of ELG1-dependent DNA repair in HEK293T cells; HEK293T ELG1-luciferase reporter, luminescence, 16 h; DNA damage induced by 5-fluorouridine; Potency, µM (titrated, usually from 46.1 µM), for inactives: at the highest dose activity change, negative = inhibition, hits mostly inhibitors; 330,000 tested, 2.3% active; note: potency is the fitted concentration of half-maximal effect; nearly all actives have a fitted effect of over 55% in size
#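 Overnight (16 hr) co-exposure of 2,000 cells/well to 5-fluorouridine and compound at 37 °C preceded detection. Luciferase was quantified via ONE-Glo luminescence; loss of signal denotes inhibition.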
# * marks the source's active call; other numbers are inactive results; u = inconclusive; x = no result given. Unless noted, calls come from the whole dose curve; as a rule, active = well fitted curve in the direction sought with a large enough effect; inconclusive = small, poorly fitted or top-dose-only effect, or another doubt; inactive = no such curve, though single readings can be large; an effect the other way counts as inactive or inconclusive. Unless noted, % is set by controls: 0 for no effect and ±100 for the full control effect.
SMILES,IL1B secr inh,HT1080NT lethal,DT40 TDP1 no CPT,TDP1 cell CPT,HT1080 IDH1KD tx,ELG1 repair inh
COc1cc(/C=C(/C#N)C(=O)NC(C)c2ccccc2)cc(OC)c1O (stereo not drawn),-2.1,-4.2%,u,-21.3%,-5.4%,-10.1%
CC(OC(=O)c1nccnc1N)C(=O)Nc1ccc(S(=O)(=O)N2CCCC2)cc1 (stereo not drawn),-4.6,1.3%,0.7%,-0.4%,-11.8%,4.4%
COc1ccc(CCNS(=O)(=O)c2ccc3c(c2)NC(=O)CCS3)cc1OC,23.5,-12.4%,u,11.6µM*,u,-3.2%
O=C(c1ccc(CS(=O)Cc2ccc(Cl)cc2)o1)N1CCN(c2ccc(F)cc2)CC1 (stereo not drawn),u,-19.5%,-2.7%,u,-10.6%,23.1µM*
CCCNC(=O)C1CCC(Cn2c(=O)c3sccc3n(CC(=O)Nc3ccccc3C)c2=O)CC1 (stereo not drawn),x,x,-0.5%,4.0%,x,x
O=C(CNC(=O)c1ccc(Cl)cc1)OCc1cc(=O)n2nc(C3CC3)sc2n1,x,x,-5.3%,5.3%,x,x
O=C(Cc1c(F)cccc1Cl)Nc1nc2ccccc2s1,-57.5*,-7.1%,u,u,-7.7%,u
COC(=O)c1c(-c2ccc(Cl)cc2)noc1N1CCN(c2cc(C)ccc2C)CC1,x,x,20.6µM*,14.6µM*,x,x
CCC(C)[C@H](N)c1nnc(SCC(=O)c2ccc(Cl)cc2)o1 (stereo partly drawn),-5.3,1.3%,7.08µM*,3.98µM*,-4.6%,-2.6%
CC(C)(C)S(=O)(=O)/C(C#N)=N/Nc1ccc(Cl)cc1,-20.5,u,14.6µM*,u,u,-35.1%
Cc1ccc(SCCCCN2CCNCC2)cc1,-0.8,-20.2%,u,20.6µM*,-17.2%,u
COc1ccc(N(C(=O)c2ccc(Br)o2)C2C=CS(=O)(=O)C2)cc1 (stereo not drawn),4.1,4.9%,13µM*,13µM*,-2.1%,1.0%
O=S(=O)(c1ccc(NC(=S)N/N=C/c2ccc(Oc3ccccc3)cc2)cc1)N1CCOCC1,6.5,11.5%,-11.6%,7.1%,6.2%,12.2%
COc1ccc(/C=N/NC(=O)c2c(C)nc3ccc(Cl)cn23)cc1OC,48.5,u,8.2µM*,11.6µM*,-5.9%,-19.7%
CCN(CC)S(=O)(=O)c1ccc(NS(=O)(=O)CC23CCC(CC2=O)C3(C)C)cc1 (stereo not drawn),18.0,-3.6%,u,u,-2.7%,-3.3%
COc1ccc(C2SCCN2S(=O)(=O)c2ccc(F)cc2)cc1OC (stereo not drawn),19.7,-1.3%,-23.7%,-27.8%,-19.6%,-3.2%
CCn1cc(C(=O)NC(C)C)c(=O)c2cc(F)c(N3CCN(C(=O)c4ccco4)CC3)cc21,-7.2,-15.7%,18.4µM*,u,-5.8%,-12.4%
NS(=O)(=O)c1ccc(CNC(=O)c2scc3c2CCCC3)cc1,33.8,0.5%,9.7%,0.1%,8.7%,u
CC(C)OC(=O)CC(=O)CSc1nc2c(cc1C#N)CCC2,14.2,0.8%,8.2µM*,u,-16.6%,u
CCc1ccccc1NC(=O)CN(C)C(=O)CSc1nn(-c2ccccc2)c(=S)s1,0.0,3.8%,-23.2%,1.7%,5.1%,-23.1%
COc1ccc(-c2csc3ncnc(N4CCN(c5ccc(OC)cc5)CC4)c23)cc1,58.1,-27.5%,13µM*,23.1µM*,-0.6%,u
N#Cc1ccccc1NC(=O)c1ccccc1OCC(=O)Nc1ccc2c(c1)oc1ccccc12,29.4,5.6%,u,u,0.0%,x
CCN(C(=O)c1cccc(NC(=O)c2ccccc2)c1)C1CCCCC1,-29.0,0.0%,u,14.6µM*,-0.6%,-0.8%
COc1ccc(Cl)cc1NC(=O)CN(C)CC(=O)Nc1ccc(Br)cc1,-88.5*,u,u,u,u,-2.6%
CCC(=O)[C@@]1(C)[C@H](C)C[C@H]2[C@@H]3CCC4=CC(=O)C=C[C@]4(C)[C@H]3[C@@H](O)C[C@@]21C,u,u,16.4µM*,13µM*,u,u
SMILES,IL1B secr inh,HT1080NT lethal,DT40 TDP1 no CPT,TDP1 cell CPT,HT1080 IDH1KD tx,ELG1 repair inh
COc1ccc(-c2nnc(SC(C)C(=O)NNC(=O)c3ccc(C)cc3)o2)cc1 (stereo not drawn),-5.2,15.5%,-7.0%,-2.1%,23.6%,29.8%
c1ccc(-c2nnc(CN3CCCc4ccccc43)o2)cc1,16.4,-1.9%,23.1µM*,u,-4.5%,u
CC(C)C(=O)N1CCCC1(C)C(=O)N(C)Cc1cccc2ccccc12 (stereo not drawn),15.2,20.3%,-22.1%,-22.7%,18.2%,x
O=C(Nc1ccccc1Cl)C1CCN(Cc2cnn(-c3ccccc3)c2-n2cccc2)CC1,-22.2,-24.7%,23.1µM*,16.4µM*,u,u
C[C@@H]1CN([C@@H](C)CO)C(=O)CCCn2nncc2CO[C@H]1CN(C)S(=O)(=O)c1cccc(F)c1,14.2,0.8%,-16.6%,0.5%,11.6%,x
Cc1ccc(NC(=O)CSCC(=O)OCc2cc(=O)oc3cc(O)ccc23)c(C)c1,37.8,12.5%,-28.0%,12.1%,13.9%,-2.8%
O=C1NCCc2onc(-c3ccc(Br)cc3)c21,-12.9,15.6%,u,u,1.5%,x
CN1CCN(C(=S)NC(=O)/C=C/c2cccs2)CC1,-14.4,-0.9%,-3.0%,3.6%,-1.3%,u
CC(=O)c1ccc(N2CCN(C(=O)Nc3ccc(C(C)C)cc3)CC2)cc1,-25.6,u,16.4µM*,u,u,u
COC(=O)C(C)N1C(=O)S/C(=C\c2ccc(-c3ccc(C(=O)O)cc3C)o2)C1=O (stereo not drawn),-1.0,2.2%,u,u,0.0%,u
CCN(C(=O)c1cc(OC)c(OC)c(OC)c1)C1CCCCC1,35.2,1.7%,23.1µM*,u,-1.0%,x
CC(C)(C)OC(=O)N1CCC(N2CCN(Cc3ccccc3)C(=O)C2=O)CC1,x,x,3.4%,-8.1%,x,x
